FEN1 inhibitor = blocks human flap endonuclease 1 | P39748 | Recombinant FEN1 flap cleavage, fluorescence, 15 min | Potency, µM (highest dose often 114 µM), for the others: top-dose activity change, negative = inhibition, hits mostly inhibitors | 390,000 tested, 0.35% active | AID 588795; note: potency is the fitted concentration of half-maximal effect; nearly all actives have a fitted effect of over 65% in size
Target sequence (P39748 whole entry, looked up): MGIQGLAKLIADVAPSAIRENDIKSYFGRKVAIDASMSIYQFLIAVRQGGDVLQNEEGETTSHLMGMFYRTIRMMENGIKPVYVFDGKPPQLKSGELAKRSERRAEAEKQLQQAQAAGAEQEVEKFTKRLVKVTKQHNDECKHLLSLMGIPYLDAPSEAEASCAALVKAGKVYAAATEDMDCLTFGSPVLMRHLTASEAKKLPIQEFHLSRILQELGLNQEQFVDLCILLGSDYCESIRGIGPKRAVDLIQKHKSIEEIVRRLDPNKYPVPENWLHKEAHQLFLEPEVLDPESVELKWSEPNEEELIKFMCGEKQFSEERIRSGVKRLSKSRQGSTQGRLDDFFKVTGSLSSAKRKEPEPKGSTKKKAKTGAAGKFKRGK
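Quantitative HTS format: each compound was titrated, incubated with 10 nM nuclease for 15 min at room temperature, then challenged with flap substrate at 50 nM final. Signal change over 15 min gave concentration–effect curves.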
WRN inhibitor = blocks human WRN helicase | WRN helicase unwinding, fluorescent forked duplex, kinetic | Potency, µM (doses to about 114 µM), for the others: at the highest dose activity change, negative = inhibition, actives largely listed as inhibitors | 360,000 tested, 0.46% active; note: potency is the fitted concentration of half-maximal effect; nearly all actives have a fitted effect of over 55% in size
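Primary qHTS, 1536-well format. 20 nM WRN + compound, 15 min RT; start with 100 nM forked fluorophore/quencher duplex, 2 mM ATP (final); kinetic read ex 525/em 598 nm.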
RECQ1 helicase = inhibitors of human RECQ1 DNA helicase | 240,000 tested, 0.54% active | AID 2549 | RECQ1 DNA unwinding, red fluorescence kinetic read | Potency, µM (top dose mostly 57.3 µM), for the others: at the top dose activity, negative = inhibition, usual class: inhibitors | P46063;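 note: potency is the fitted concentration of half-maximal effect; plate controls were vehicle for no effect and no enzyme for full effect; nearly all actives have a fitted effect of over 30% in size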
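RECQ1T1 50 nM; forked duplex (20 bp + 30-nt ss tails) 200 nM, ATP 2 mM final; pH 8.0, 2 mM MgCl2, 2.5 ug/ml poly(dI-dC); 15 min compound preincubation; discontinuous kinetic read over 2 h at RT.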
PI5P4Ka inh = PI5P4K alpha (human) kinase inhibition | P48426 | PI5P4Kalpha enzyme, ADP-Glo luminescence, 60 min; hits give low values | max response, % | 330,000 tested, 1.2% active | AID 652105; active = max response of -50% or lower; inconclusive = between -30% and -50%; inactive = -30% or higher; note: value at the top dose of about 77 µM
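Single end-point luminescence (ADP-Glo) quantified ADP from PI5P4Kalpha turnover; ATP 5 microM final, 1 h at RT, 0.1% CHAPS and 0.28 mM EGTA in HEPES pH 7.4.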
APE1 inh = blocks human APE1 abasic DNA cleavage | Potency, µM (doses to about 65.8 µM), without a hit: at the top dose activity change, negative = inhibition, hits mostly inhibitors | 350,000 tested, 0.35% active | AID 2517 | recombinant APE1, TAMRA/BHQ-2 abasic DNA cleavage fluorescence;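 note: potency is the fitted concentration of half-maximal effect; plate controls were vehicle for no effect and reference inhibitor for full effect; nearly all actives have a fitted effect of over 55% in size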
Target sequence (P27695 whole entry, looked up): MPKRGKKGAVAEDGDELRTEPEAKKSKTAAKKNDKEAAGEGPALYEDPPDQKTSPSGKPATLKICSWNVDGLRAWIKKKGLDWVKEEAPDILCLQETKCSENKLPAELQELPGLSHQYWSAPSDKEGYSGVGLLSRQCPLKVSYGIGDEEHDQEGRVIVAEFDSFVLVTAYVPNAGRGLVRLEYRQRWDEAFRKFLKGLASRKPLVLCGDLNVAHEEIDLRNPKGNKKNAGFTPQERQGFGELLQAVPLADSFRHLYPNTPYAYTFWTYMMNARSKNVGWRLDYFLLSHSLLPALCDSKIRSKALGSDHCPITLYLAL
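0.75 nM APE1 + cpd, 15 min RT; start w/ 50 nM TAMRA/BHQ-2 THF-abasic dsDNA; kinetic fluor 525/598 nm ×3 reads @60 s; Δ(read3−read1); normalized to DMSO and NSC13755 control wells.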
BLM inh = blocks DNA unwinding by human BLM helicase | P54132 | recombinant BLM DNA unwinding, fluorescence dequenching | Potency, µM (series often up to 56.1 µM), without a hit: at the top dose activity change, negative = inhibition, usual class: inhibitors | 350,000 tested, 0.2% active | AID 2528;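 note: potency is the fitted concentration of half-maximal effect; plate controls were vehicle for no effect and no enzyme for full effect; nearly all actives have a fitted effect of over 35% in size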
Starred values were filed as active, the others as inactive; i = inactive; ? = inconclusive; · = no result given; [ ] = remark or other dose. Compounds with a hit are over-represented: about 1.5% of the library has one in this group of screens. Unless noted, calls come from the whole dose curve; as a rule, active = well fitted curve in the direction sought with a large enough effect; inconclusive = small, poorly fitted or top-dose-only effect, or another doubt; inactive = no such curve, though single readings can be large; an effect the other way counts as inactive or inconclusive. Unless noted, % is set by controls: 0 for no effect and ±100 for the full control effect.

SMILES	FEN1 inhibitor	WRN inhibitor	RECQ1 helicase	PI5P4Ka inh	APE1 inh	BLM inh
CCc1n[nH]c(=S)n1/N=C/c1cc(OC)cc([N+](=O)[O-])c1O	-29%	?	?	-57*	6%	-10%
CCO/C=C1\SC(=S)N(c2ccc(Cl)cc2)C1=O	1%	?	?	-5	?	-6%
O=C(O)c1cc(=O)c2c(Cl)cc(Cl)cc2[nH]1	15%	-2%	-11%	-59*	-9%	5%
CCOc1ccccc1NC(=O)Nc1cc(C(=O)NCc2ccc(C)cc2)ccc1N1CCCC1	5%	·	·	·	·	-2%
C=C(C)C(=O)Nc1cccc(C2=NOC3(C2)C[C@@H](C(N)=O)N(C(=O)c2cc([N+](=O)[O-])cc([N+](=O)[O-])c2)C3)c1 (some centres not stated)	13%	-21%	-21%	-15	7%	-2%
CC1(C)CN(c2cccc(C#N)c2)C1=O	-4%	3%	-2%	-20	2%	2%
O=C(CNC(=O)c1ccc(F)cc1)N/N=C/c1ccc(O)c([N+](=O)[O-])c1	-1%	-23%	-7%	-65*	2%	-2%
COc1cc(N)ccc1Nc1c2ccccc2nc2ccccc12	·	?	·	-55*	·	·
CC(=C1SC(=S)NC1=O)c1ccccc1	3%	-11%[11.6 µM]	·	-54*	·	·
CC1=C(C(=O)OCc2ccccc2)C(c2ccccc2)NC(=O)N1CCCC(=O)O (configuration not stated)	-2%	-3%	·	-77*	5%	-1%
CC(C)c1ccc(S(=O)(=O)c2cnc(SCC(=O)Nc3ccc4c(c3)OCCO4)[nH]c2=O)cc1	9%	·	·	·	·	-1%
CCN(Cc1ccccc1)C(=O)Cn1c(=O)n(-c2ccc(C)c(C)c2)c(=O)c2c(C)c(C)sc21	0%	·	·	·	·	-10%
CC(=O)Oc1ccc(/C=N\NC(=O)c2cc3c(ccc4ccccc43)o2)cc1	11%	-9%	·	0	-11%	-13%
O=C(O)C1Nc2ccc(Br)cc2C2C=CCC12 (configuration not stated)	?	28µM*	·	-82*	?	16µM*
CCN1CCN(c2cc3c(cc2F)c(=O)c(S(=O)(=O)c2cc(C)cc(C)c2)cn3CC)CC1	14%	·	·	·	·	3%
CC1=CC(=O)N(c2cccc3c(N4C(=O)C=C(C)C4=O)cccc23)C1=O	-4%	-1%	·	-63*	·	·
Cc1ccc(S(=O)(=O)Nn2c(C)ccc2C)cc1	-8%	-3%	-27%	-58*	16%	-29%
Cc1ccc(S(=O)(=O)N(CC(=O)O)Cc2ccco2)cc1	-16%	-32%	-19%	-21	14µM*	-3%
CCOC(=O)C1=C(O)/C(=C/c2ccc(-c3ccccc3C(=O)O)o2)SC1=Nc1ccc(C)cc1	40µM*	?	i	-99*	0%	-2%
O=C(CCSCc1cnn(-c2ccccc2)c1-n1cccc1)NCc1ccccc1F	-1%	·	·	·	·	-2%
CCCCCCCCCCCCCCCC[n+]1ccc(/C=C/c2c[nH]c3ccccc23)c2ccccc21	50µM*	·	·	·	·	·
C=C(CN(C)C)C(=O)c1cc(C)ccc1C	-4%	22µM*	·	-1	·	·
COC(=O)N1CCN(/[N+]([O-])=N/Oc2ccc([N+](=O)[O-])cc2[N+](=O)[O-])CC1	5%	·	i	·	2%	-1%
O=C(Nc1ccc2c(c1)OCO2)c1nn(-c2ccccc2)c(=O)c2ccccc12	6%	-12%	-16%	1	-4%	-6%
O=C(N/N=C/C=C/c1ccco1)c1cccc([N+](=O)[O-])c1	0%	-19%	-26%	-18	2%	-2%
SMILES	FEN1 inhibitor	WRN inhibitor	RECQ1 helicase	PI5P4Ka inh	APE1 inh	BLM inh
CS(=O)(=O)Nc1cccc(-c2cn3c(n2)SCC3)c1	20µM*	-11%	·	-3	11%	1%
Cc1cccc(CNC(=O)CCCn2c(=O)c3cccn3c3ccc(F)cc32)c1	23%	·	·	·	·	-1%
O=C(Cc1ccccc1)Nc1cccc(N2C(=O)C=CC2=O)c1	8%	45µM*	-3%	-52*	5%	0%
N#CC(C#N)=C1C=C2C=C(N3CCCCC3)CCC2CC1 (configuration not stated)	?	?	28µM*	1	9%	-21%
CCCN(CCC)CCNC(=O)c1cc2c(-c3ccc(Cl)cc3)nn(C)c2s1	?	14%	·	3	-12%	184%
NCCNCCN	·	·	5.6µM*	·	3.5µM*	-2%
O=S(=O)(O)c1cc(OS(=O)(=O)c2ccccc2)cc2ccccc12	-3%	-5%	·	3	13%	-7%
COC(=O)C1=C(C)N(CCCC(=O)O)C(=O)NC1c1ccc2c(c1)OCO2 (configuration not stated)	-4%	0%	·	-62*	·	·
CC(CS(=O)(=O)c1ccc2c(c1)NC(=O)CS2)C(=O)NCc1ccccc1Cl (configuration not stated)	-21%	40µM*	·	?	?	-19%
N=C1/C(=C/c2ccco2)C(=O)N=C2SC(CC(=O)N3CCCC3)=NN12	-34%	50µM*	·	-28	-27%	-27%
CCc1ccc(NC(=O)C(C)Sc2nc(-c3ccco3)c(C#N)c(=O)[nH]2)cc1 (configuration not stated)	-20%	?	·	-57*	2%	-8%
COc1ccccc1CNC(=O)CSC1=NCCS1	5%	-5%	-19%	2	0%	-4%
O=C1/C(=C/c2ccc(O)c([N+](=O)[O-])c2)SC(=S)N1Cc1ccccc1	-15%	-10%	5%	-7	?	-1%
COc1cc(/C=C/c2nc(C#N)c(NC3CCCCC3)o2)cc(OC)c1OC	?	·	·	·	·	-7%
Cc1ccc(C2c3[nH]c4ccccc4c3CCN2C(=O)Nc2ccc(C)c(C)c2)cc1 (configuration not stated)	-12%	·	·	·	·	-4%
CC(C)C12CN3CC(C(C)C)(CN(C1)C3c1ccc(Cl)cc1)C2=O (configuration not stated)	-6%	·	·	·	·	-4%
N=C1C=CC(=C(c2ccc(N)cc2)c2ccc(N)cc2)C=C1	-21%	-11%	-9%	-53*	-3%	·
Cc1oc(-c2ccccc2F)nc1CS(=O)CC(=O)NC(C)C (configuration not stated)	-1%	·	·	·	·	2%
CCOC(=O)C1=CCN(S(=O)(=O)c2ccc(C)cc2)C1c1ccccc1 (configuration not stated)	·	-10%	·	10	·	·
CCOC(=O)CS(=O)(=O)c1nc(-c2ccccc2)cc(C(F)(F)F)n1	-5%	56µM*	2%	0	7%	-4%
Cc1cc(C(=O)COC(=O)c2ccc([N+](=O)[O-])o2)c(C)n1CC1CCCO1 (configuration not stated)	?	7%	-21%	-6	1%	-11%
Cc1c(C(=O)N2CCCC(C)C2)sc2ncnc(N3CCCCC3C)c12 (configuration not stated)	-15%	-2%	-16%	0	?	-2%
COc1ccc2nc(C)cc(N/N=C/c3ccccc3)c2c1	35µM*	?	·	-30	-43%	·

Source: PubChem (National Center for Advancing Translational Sciences (NCATS))
